Results on one compound are retold here after ChEMBL document CHEMBL1201862, “PubChem BioAssay data set” (2004).

Hit rate of the full screen: of about 390,000 compounds, about 910 (0.23%) were called active. About 5% were inconclusive and are not listed. This is one part of a sample in which actives are shown more often than they occur. The rule behind the calls is not given here.

This test has as its target T1, Ubiquitin carboxyl-terminal hydrolase 1 (Homo sapiens) (UniProt O94782).
T1 sequence (whole entry): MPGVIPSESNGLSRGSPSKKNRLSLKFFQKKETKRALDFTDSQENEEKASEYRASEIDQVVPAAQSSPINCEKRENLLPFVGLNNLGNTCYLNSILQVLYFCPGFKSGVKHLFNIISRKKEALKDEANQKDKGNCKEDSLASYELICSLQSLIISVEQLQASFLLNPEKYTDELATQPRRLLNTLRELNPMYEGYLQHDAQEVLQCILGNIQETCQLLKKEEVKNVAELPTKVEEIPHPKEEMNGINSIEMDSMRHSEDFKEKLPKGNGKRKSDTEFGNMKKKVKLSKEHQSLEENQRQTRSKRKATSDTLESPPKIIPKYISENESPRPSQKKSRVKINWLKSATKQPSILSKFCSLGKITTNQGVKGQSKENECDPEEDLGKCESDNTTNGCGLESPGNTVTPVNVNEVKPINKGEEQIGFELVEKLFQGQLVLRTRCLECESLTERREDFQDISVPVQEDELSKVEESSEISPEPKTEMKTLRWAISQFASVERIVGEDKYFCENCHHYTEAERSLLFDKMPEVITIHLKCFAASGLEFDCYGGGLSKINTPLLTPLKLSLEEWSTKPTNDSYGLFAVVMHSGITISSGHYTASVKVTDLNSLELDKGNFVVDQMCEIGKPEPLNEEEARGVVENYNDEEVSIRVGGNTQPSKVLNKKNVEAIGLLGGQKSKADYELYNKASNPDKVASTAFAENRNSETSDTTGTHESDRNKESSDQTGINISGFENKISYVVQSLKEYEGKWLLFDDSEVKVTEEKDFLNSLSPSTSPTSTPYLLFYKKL
The test can be described thus: Inhibitors of USP1/UAF1: Primary Screen. The class given is functional.
Consider `CCn1nc(-c2ccccc2)nc2c(=O)n(C)c(=O)nc1-2`, for which the Potency was 89.1 µM (active).
